High-throughput results from PubChem.
D2 antagonist: antagonizes the human D2 dopamine receptor | P14416 | HEK293 TREx D2 cells, calcium flux, dopamine EC80 | inhibition, % at 10 µM | hit rate 2% among 340,000 | AID 485344; in the data active = inhibition above about 30%; inactive = below that, where a call was filed
Target sequence (P14416 whole entry, looked up): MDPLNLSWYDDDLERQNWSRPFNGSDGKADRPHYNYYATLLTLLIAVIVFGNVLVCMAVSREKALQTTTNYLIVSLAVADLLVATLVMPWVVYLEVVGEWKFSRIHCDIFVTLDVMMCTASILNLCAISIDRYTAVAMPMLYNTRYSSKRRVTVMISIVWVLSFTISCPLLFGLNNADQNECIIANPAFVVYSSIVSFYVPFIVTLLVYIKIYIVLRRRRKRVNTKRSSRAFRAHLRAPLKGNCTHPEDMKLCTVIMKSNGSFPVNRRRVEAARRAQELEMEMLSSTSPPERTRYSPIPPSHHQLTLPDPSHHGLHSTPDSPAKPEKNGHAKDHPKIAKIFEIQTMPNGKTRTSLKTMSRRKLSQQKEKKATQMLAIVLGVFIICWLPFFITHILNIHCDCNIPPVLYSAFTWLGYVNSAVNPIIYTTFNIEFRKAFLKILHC
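Read-out: kinetic calcium fluorescence (1 cycle/s) in inducible HEK293 T-REx D2 cells after an EC80 dopamine addition that followed 180 s compound preincubation. Loss of the dopamine response indicates antagonism.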
D2 ag-1: human D2 receptor agonism in beta-arrestin assay | hit rate 0.084% among 360,000 | DiscoveRx PathHunter D2 beta-arrestin, luminescence, 90 min; 100% = 57 uM dopamine signal | activation, % (no concentration beside the values) | P14416; in the data active = activation above about 40%; inconclusive = between about 15% and that limit
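DiscoveRx PathHunter D2 beta-arrestin cells (2,100/well) attached overnight, then compound-stimulated 90 min at 37 C in HBSS/10 mM HEPES/0.1% Tween-20 buffer; beta-galactosidase complementation read by luminescence after 1 h at ambient temperature. Dopamine 57 uM final (EC100) as control.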
D2 ag-2: activates the human D2 dopamine receptor | HEK293 T-REx D2 cells, calcium flux agonist mode | AID 485358 | hit rate 0.53% among 340,000 | activation, % at 2 µM | P14416;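 active = activation over 3 SD above normal in the single-dose calcium agonist read, cut at about 30% in these data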
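Agonism is scored from calcium flux in a force-coupled, inducible HEK293 cell line expressing D2, read kinetically for 180 s after compound addition against dopamine controls.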
D2 PAM-1: potentiates the human D2 dopamine receptor allosterically | P14416 | DiscoveRx D2 beta-arrestin cells, luminescence, 90 min; 100% = 57 uM dopamine signal | potentiation, % (concentration not given with the values) | hit rate 0.23% among 360,000 | AID 624464; in the data active = potentiation above about 50%; inconclusive = mostly about 30% to 49%
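PathHunter D2 cells, attached overnight at 37 deg C, received compound in DMSO plus dopamine at EC20 (50 nM final) for 90 min at 37 deg C. Beta-arrestin recruitment was read as luminescence after 1 h with detection reagent at ambient temperature.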
D2 PAM-2: positive allosteric modulators of human D2 dopamine receptor; hit rate 0.34% among 340,000; P14416; HEK293 T-REx D2, calcium flux, EC20 dopamine potentiation; potentiation, % at 10 µM; AID 485347;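 active = potentiation over 3 SD above the plate norm, cut at about 30% in these data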
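Using a no-wash calcium dye in inducible, force-coupled HEK293 Trex cells expressing D2, we tracked fluorescence each second for 180 s after compound, then for 180 s after EC20 dopamine to detect augmented signalling.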
Of the large screens only hits and unclear results are named; the others gave an inactive call; ! = not confirmed by another sample. Shown are actives, neighbours in structure and some others; about 2.4% of the full set was active somewhere.

O=C1C=C(c2cc3ccccc3s2)C[C@@H](c2ccc(Cl)cc2)C1	none (no result: D2 antagonist, D2 ag-2, D2 PAM-2)
COCCN(C(=O)c1ccccc1)c1nnc(-c2cccnc2)s1	D2 antagonist 47.9
O=C1C2C3C=CC(C4CC34)C2C(=O)N1/N=C/c1cccs1 (stereo not given)	D2 PAM-1 61
CCOc1ccc(C(=O)NC2CC(=O)N(c3ccc(C)cc3)C2)cc1OCC (stereo not given)	none (no result: D2 antagonist, D2 ag-1, D2 PAM-1)
COc1ccc(Cl)cc1NC(=O)Cn1cnc2sc(C)c(S(=O)(=O)N3CCN(c4ccccc4OC)CC3)c2c1=O	none (no result: D2 antagonist, D2 ag-1, D2 PAM-1)
Cc1ccc(Cn2cc(S(=O)(=O)c3cccc(Cl)c3)c(=O)c3cc(F)c(N4CCOCC4)cc32)cc1	none (no result: D2 antagonist, D2 ag-1, D2 ag-2, D2 PAM-1)
CCOc1ccc(CNC(=O)c2ccc3c(c2)c(C)c(C)n3Cc2ccccc2)cc1OC	none (no result: D2 antagonist, D2 ag-1, D2 PAM-1)
COc1cc2[nH]c(=S)nc(NCc3ccccc3)c2cc1OC	none
Cc1ccc(C(=O)N/C(=C\c2sccc2C)C(=O)NCCCN2CCOCC2)cc1	D2 antagonist 31
CC(=O)NC(c1cccc(F)c1)c1nc(-c2ccccc2C)cs1 (stereo not given)	none (no result: D2 antagonist, D2 ag-2, D2 PAM-2)
Cc1ccc(NC(=S)NC2CCN(Cc3ccccc3)CC2)cc1	D2 antagonist 84
CCc1ccc(NC(=O)C(=O)NCCc2sc3nc(-c4ccc(OC)cc4)nn3c2C)cc1	none (no result: D2 antagonist, D2 ag-1, D2 PAM-1)
O=C(Nc1ccnn1C1CCN(Cc2cccnc2)CC1)c1ccccc1Cl	none
COc1ccc2c(c1)C1=NN(/C(C)=C/C(C)=O)C(c3ccc(F)cc3)C1CC2 (stereo not given)	D2 PAM-1 51.4
Cc1cc(C(=O)Nc2ccc(N3CCOCC3)cc2)c2ccccc2n1	none
Cn1c(CN2CCCCC2)nc2cc(NC(=O)c3ccc(Cl)cc3)ccc21	D2 antagonist 31, D2 ag-2 33!
CCOC(=O)c1nc2nc(-c3cccs3)cc(C(F)(F)F)n2n1	none
Cc1cccc(C)c1OCC1CNC(=O)O1 (stereo not given)	D2 antagonist 36
O=C(c1ccc(F)cc1)C1CCN(Cc2cn[nH]c2-c2ccc(F)cc2)CC1	D2 antagonist 93.9
COc1ccc(OCCn2cc(C(=O)c3ccco3)c3ccccc32)cc1	none (no result: D2 antagonist, D2 ag-1, D2 ag-2, D2 PAM-1)
CCNC(=O)COC(=O)C1CCN(S(=O)(=O)c2ccc3c(c2)OCCO3)CC1	none
CCN1CCN(c2sc(S(=O)(=O)CC)nc2S(=O)(=O)c2ccc(C)cc2)CC1	none (no result: D2 antagonist, D2 ag-2, D2 PAM-2)
N/C(=N\OC(=O)c1ccc(Cl)cc1)c1ccccn1	none
Cc1ccc(Oc2ncc(CN3CCOCC3)s2)cc1	none
Cc1ccc2nc3cc([N+](=O)[O-])cc([N+](=O)[O-])c3cc2c1	none (no result: D2 PAM-2)
O=C1C2C3C=CC(CC3)C2C(=O)N1c1ccc([N+](=O)[O-])cc1 (stereo not given)	none
CCN(CC)CCNC(=O)c1cn(-c2ccccc2)nc1-c1cccs1	D2 antagonist 37
COc1cc2oc(=O)c(Br)c(C)c2c(OC)c1OC	D2 antagonist 39
O=C(NCc1ccc2c(c1)OCO2)Nc1cccc2ccccc12	none
COc1ccc2c(c1)cc(C(=O)N[C@@H](CCSC)C(=O)N1CCC[C@H]1C(=O)O)n2C	none
Cc1ccccc1NC(=O)CSC1=C(C#N)C(c2ccsc2)CC(=O)N1 (stereo not given)	D2 antagonist 37
Cc1ccc(S(=O)(=O)N(C)c2ccc(C(=O)Nc3cccnc3)cc2)cc1	D2 antagonist 35
CC1(C)CC(=O)C(N=Nc2ccc3ncsc3c2)=C(O)C1	none
COc1cc(NC(=S)NCc2cccnc2)cc(OC)c1	none
Cc1cc(-c2ccc(C)c(S(=O)(=O)NCCCN3CCCCCC3)c2)on1	D2 antagonist 33.7
COc1cccc(NC(=O)Cn2c(=O)n(Cc3ccc(C(=O)NCc4ccc5c(c4)OCO5)cc3)c(=O)c3ccccc32)c1	none (no result: D2 antagonist, D2 ag-1, D2 PAM-1)
COc1ccc(CNS(=O)(=O)c2ccc3c(c2)N(C(C)=O)CCO3)cc1	none
COCCCC/C(=N\OCCN)c1ccc(C(F)(F)F)cc1	D2 antagonist 53.9!
Cc1ccc(S(=O)(=O)N2CCC(C(=O)OCC(=O)NCc3cccc(Cl)c3)CC2)cc1C	none (no result: D2 antagonist, D2 ag-2, D2 PAM-2)
O=[N+]([O-])c1cc(Cl)ccc1NCCNc1ncc(C(F)(F)F)cc1Cl	D2 antagonist 36.2
COc1ccc(CC(C)N2CCN(c3cccc(C(F)(F)F)c3)CC2)cc1OC (stereo not given)	D2 antagonist 74
O=[N+]([O-])c1nn(-c2ccc3c(c2)OCCO3)n(O)c1=Nc1ccc(Cl)cc1	D2 PAM-1 51
C=CCOc1ccc(CN(C)CC(=O)Nc2ccc3c(c2)CCC3)cc1	none
COC(=O)C1C2CC3c4[nH]c5cc(OC)ccc5c4CCN3CC2CC(O)C1OC (stereo not given)	none (no result: D2 antagonist, D2 ag-2, D2 PAM-2)
Cc1cc(NC(=O)CCC(=O)N(Cc2ccccc2)C2(C(=O)NC3CCCCC3)CCCC2)no1	D2 antagonist 44.5
CCN(Cc1ccccc1)C(=O)C1CCN(Cc2ccc(SC)cc2)CC1	D2 antagonist 81
CC(C)CC(NS(=O)(=O)c1ccccc1)C(=O)O (stereo not given)	none
O=C(c1ccc(N2CCC3(CC2)OCCO3)c([N+](=O)[O-])c1)N1CCOCC1	D2 antagonist 31
Cc1c(C(=O)O)sc2ncnc(N3CCCCC3C)c12 (stereo not given)	D2 PAM-2 33
COc1cc(-c2nnc(-c3cc(OC)c(OC)c(OC)c3)o2)cc(OC)c1OC	none (no result: D2 ag-2)
COc1ccc(CCN2CC(C(=O)NCCc3cccnc3)CCC2=O)cc1 (stereo not given)	D2 antagonist 31.6
COc1ccccc1C(=O)Nc1ccnn1C1CCN(Cc2csc(C(C)=O)c2)CC1	D2 antagonist 32
NS(=O)(=O)c1ccc(CCNC(=O)COC(=O)CCN2C(=O)C3CC=CCC3C2=O)cc1 (stereo not given)	none
COc1ccc(NC(=O)C2CC(=O)N(c3cccc(C)c3C)C2)cc1 (stereo not given)	D2 antagonist 31
CCN(c1ccccc1)S(=O)(=O)c1cc(C(=O)OC2CCOC2=O)ccc1C (stereo not given)	D2 PAM-2 31
COc1ccccc1NC(=O)CSc1nnc2c3ccccc3n(C(C)C)c2n1	none (no result: D2 antagonist, D2 ag-1, D2 PAM-1)
O=C(NC1CCN(S(=O)(=O)c2cccc(Cl)c2)CC1)C1CCCCC1	none
COc1ccc(NC(=O)c2nc(SCc3ccccc3F)ncc2Cl)cc1	none (no result: D2 antagonist, D2 ag-1, D2 PAM-1)
O=C(c1ccccc1)c1c2c(cc3sc4ccccc4[n+]13)-c1cccc3cccc-2c13	D2 antagonist 44, D2 ag-2 60
O=C(NCc1ccccc1)c1ccc2c(c1)C(=O)N(CC1CCCO1)C2=O (stereo not given)	D2 antagonist 31.0
Cc1nnc(N2CCCC(C(=O)Nc3cccc(C(F)(F)F)c3)C2)c2nn(-c3ccccc3)c(C)c12 (stereo not given)	none (no result: D2 antagonist, D2 ag-1, D2 ag-2, D2 PAM-1)
Cc1cc(N2CCCC2)ccc1/C=C1\NC(=S)N(C)C1=O	D2 ag-2 36
CCCC(C(=O)NC1CCCC1)N(CC1CCCO1)C(=O)CNS(=O)(=O)c1ccc(F)cc1 (stereo not given)	D2 antagonist 32
COc1cccc(C(=O)NC2CC3CCCC(C2)N3Cc2ccc(C)cc2)c1 (stereo not given)	D2 antagonist 77
